# Results as given in PubChem BioAssay (EPA / NIEHS).
# Calls of active or inactive are those of the source. The calls were made as follows: active = hit-call score of the fitted dose curve at least 0.9, where 1 is the maximum; inactive = score below 0.9.
# Tested on: not listed separately
# Experiment: ATG_M_06_CIS: Attagene CIS-FACTORIAL HepG2 Assay for M06 Transcription Factor (Internal Marker) (AID 2282950)
# Settings: HepG2 Attagene CIS-FACTORIAL M06 internal marker reporter; actives raise or lower the signal
# Outline: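 Steps: transfect HepG2 with multiplexed cis-element reporter constructs; dose chemical 24 h; extract RNA with DNase treatment; reverse-transcribe, PCR-amplify, 6-FAM label, HpaI digest; separate fragments by capillary electrophoresis. Activity fitted both directions versus DMSO.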
row,SMILES,outcome
1,O=C(O)C(F)(F)OC(F)(F)C(F)(F)OC(F)(F)C(=O)O,inactive
2,N#Cc1cc([N+](=O)[O-])ccc1N,inactive
3,CCOS(=O)(=O)OCC,inactive
4,Nc1cc2c3c(c1)C(c1ccccc1)=N[C@@H](NC(=O)c1cccnc1)C(=O)N3CC2,inactive
5,Oc1ccc(I)cc1,inactive
6,C/C(=N\NC(=O)Nc1cc(F)cc(F)c1)c1ncccc1C(=O)O,inactive
7,CCOP(=S)(OCC)SCSCC,inactive
8,Oc1ccccc1Br,inactive
9,C=CC(=O)OCC(CC)(COC(=O)C=C)COC(=O)C=C,inactive
10,CC1(C)CN=C(NN=C(/C=C/c2ccc(C(F)(F)F)cc2)/C=C/c2ccc(C(F)(F)F)cc2)NC1,inactive
11,O=C(O)C(F)(OC(F)(F)C(F)(F)C(F)(F)F)C(F)(F)F (centres undefined),inactive
12,CC1=C(C(=O)Nc2ccccc2)S(=O)(=O)CCO1,inactive
13,O=P1(N(CCCl)CCCl)NCCCO1 (centres undefined),inactive
14,OCC1CO1 (centres undefined),inactive
15,Nc1ccc(Cl)cc1,inactive
16,CNC(=O)Oc1ccc(N(C)C)c(C)c1,inactive

row,SMILES,outcome
1,Nc1ccc(Sc2ccc(N)cc2)cc1,inactive
2,c1ccc2c(c1)sc1ccccc12,inactive
3,CC(O)C#N (centres undefined),inactive
4,OCC(F)(F)OC(F)(F)C(F)(F)OC(F)(F)CO,inactive
5,CCCCN(CCCC)N=O,inactive
6,CC(O)C(F)(F)C(F)(F)F (centres undefined),inactive
7,CCN(CC)c1ccccc1,inactive
8,O=C(O)C(F)(F)C(F)(F)C(=O)O,inactive
9,CCCCc1ccccc1,inactive
10,N#Cc1c(-c2ccc(Cl)cc2)[nH]c(C(F)(F)F)c1Br,inactive
11,O=[N+]([O-])c1ccccc1,inactive
12,CCOC(=O)c1ccccc1C(=O)OCC,inactive
13,CCC(C)(C)c1ccc(O)cc1,inactive
14,c1cc2c3c(cccc3c1)CC2,inactive
15,O=C(O)C(Cl)Cl,inactive

# Biological target: Hypoxia-inducible factor 1-alpha (Homo sapiens) (UniProt Q16665)
# Sequence (Q16665 whole entry, looked up): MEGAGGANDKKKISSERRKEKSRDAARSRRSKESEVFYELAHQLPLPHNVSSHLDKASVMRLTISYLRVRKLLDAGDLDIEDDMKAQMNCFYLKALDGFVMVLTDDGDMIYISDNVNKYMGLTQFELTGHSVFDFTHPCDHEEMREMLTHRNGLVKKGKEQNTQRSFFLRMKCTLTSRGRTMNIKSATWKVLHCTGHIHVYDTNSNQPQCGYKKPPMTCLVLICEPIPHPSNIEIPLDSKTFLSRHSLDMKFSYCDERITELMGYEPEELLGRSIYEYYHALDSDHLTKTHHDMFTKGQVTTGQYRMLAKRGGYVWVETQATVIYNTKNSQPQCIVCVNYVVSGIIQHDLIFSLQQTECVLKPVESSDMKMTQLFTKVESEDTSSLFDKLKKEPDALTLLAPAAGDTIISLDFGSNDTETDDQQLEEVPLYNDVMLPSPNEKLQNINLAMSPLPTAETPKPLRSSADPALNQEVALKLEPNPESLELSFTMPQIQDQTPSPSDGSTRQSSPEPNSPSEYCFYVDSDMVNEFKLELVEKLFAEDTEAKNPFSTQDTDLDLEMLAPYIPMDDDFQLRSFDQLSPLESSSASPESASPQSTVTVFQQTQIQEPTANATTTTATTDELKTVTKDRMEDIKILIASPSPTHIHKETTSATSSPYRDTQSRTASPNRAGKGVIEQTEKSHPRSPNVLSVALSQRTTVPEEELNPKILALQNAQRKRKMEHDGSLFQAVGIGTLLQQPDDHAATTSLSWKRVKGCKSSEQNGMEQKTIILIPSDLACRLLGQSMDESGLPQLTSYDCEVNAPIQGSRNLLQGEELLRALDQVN
# Experiment: ATG_HIF1a_CIS: Attagene CIS-FACTORIAL HepG2 Assay for human Hypoxia Inducible Factor 1 (HIF1A) (AID 2282951)
# Settings: HepG2 Attagene cis-factorial HIF1a reporter transcription; actives raise or lower the signal
# Outline: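 Transient MRTU transfection of human HepG2 liver cells, 24 h compound treatment, then total RNA isolation, oligo(dT) reverse transcription, PCR amplification, fluorescent labelling and capillary electrophoresis of reporter fragments. Gain or loss relative to DMSO.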
SMILES,outcome,AC50
O=C(O)C(F)(F)OC(F)(F)C(F)(F)OC(F)(F)C(=O)O,inactive,–
N#Cc1cc([N+](=O)[O-])ccc1N,inactive,–
COP(=O)(O)OC,inactive,–
CCOS(=O)(=O)OCC,inactive,–
Nc1cc2c3c(c1)C(c1ccccc1)=N[C@@H](NC(=O)c1cccnc1)C(=O)N3CC2,inactive,–
Oc1ccc(I)cc1,inactive,–
C/C(=N\NC(=O)Nc1cc(F)cc(F)c1)c1ncccc1C(=O)O,inactive,–
CCOP(=S)(OCC)SCSCC,inactive,–
OCC(F)(F)OC(F)(F)C(F)(F)OC(F)(F)C(F)(F)OC(F)(F)CO,inactive,–
[N-]=[N+]=[N-],inactive,–
O=S1(=O)OCC2C(CO1)C1(Cl)C(Cl)=C(Cl)C2(Cl)C1(Cl)Cl (centres undefined),inactive,–
Oc1ccccc1Br,inactive,–
FC(F)(F)C(F)(C(F)(F)F)C(F)(F)C(F)(F)CC1CO1 (centres undefined),inactive,–
C=CC(=O)OCC(CC)(COC(=O)C=C)COC(=O)C=C,inactive,–
CC1(C)CN=C(NN=C(/C=C/c2ccc(C(F)(F)F)cc2)/C=C/c2ccc(C(F)(F)F)cc2)NC1,inactive,–
CCOP(=S)(OCC)SCn1nnc2ccccc2c1=O,inactive,–
O=C(O)C=CC(F)(C(F)(F)F)C(F)(F)F,inactive,–
O=C(O)C(F)(OC(F)(F)C(F)(F)C(F)(F)F)C(F)(F)F (centres undefined),inactive,–
CC1=C(C(=O)Nc2ccccc2)S(=O)(=O)CCO1,–,27.2 µM (active)

SMILES,outcome,AC50
OCC1CO1 (centres undefined),inactive,–
Nc1ccc(Cl)cc1,inactive,–
CNC(=O)Oc1ccc(N(C)C)c(C)c1,inactive,–
Nc1ccc(Sc2ccc(N)cc2)cc1,–,45.3 µM (active)
c1ccc2c(c1)sc1ccccc12,inactive,–
CC(O)C#N (centres undefined),inactive,–
OCC(F)(F)OC(F)(F)C(F)(F)OC(F)(F)CO,inactive,–
CCCCN(CCCC)N=O,inactive,–
CC(O)C(F)(F)C(F)(F)F (centres undefined),inactive,–
CCN(CC)c1ccccc1,inactive,–
O=C(O)C(F)(F)C(F)(F)C(=O)O,inactive,–
CCCCc1ccccc1,–,59.2 µM (active)
N#Cc1c(-c2ccc(Cl)cc2)[nH]c(C(F)(F)F)c1Br,inactive,–
O=[N+]([O-])c1ccccc1,inactive,–
CCOC(=O)c1ccccc1C(=O)OCC,inactive,–
c1nc[nH]n1,inactive,–
CCC(C)(C)c1ccc(O)cc1,–,33.4 µM (active)
c1cc2c3c(cccc3c1)CC2,inactive,–
O=C(O)C(Cl)Cl,inactive,–
